Source: PubChem BioAssay (NCATS)
Results filed as inconclusive are left out. Values without a mark were called inactive. Calls of active or inactive are those of the source. The call rests on the fitted dose curve; in most records, active means well fitted inhibition curve with a large enough effect; inconclusive means small, poorly fitted or top-dose-only effect; inactive means flat fitted curve, though single readings scatter.

Assay: Cytometry Cell-Based qHTS for Inhibitors of the mTORC1 Signaling Pathway in MEF cells (AID 2668);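 further: Tsc2-/- p53-/- mouse embryonic fibroblasts stably re-expressing wild-type Tsc2; percent cells positive for phospho-rpS6 Ser235/236 relative to propidium iodide stain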
Conditions: mTORC1 pathway readout; series mostly up to 38.3 µM; activity change, negative = inhibition: at the top concentration
Text: NIH Molecular Libraries Probe Production Centers Network [MLPCN]
NIH Chemical Genomics Center [NCGC]
Assay Submitter (PI): Blenis, John; Hoffman, Greg; Harvard University
NCGC Assay Overview: The mammalian target of rapamycin (mTOR) is an intracellular serine/threonine kinase Aberrant regulation of mTOR signaling plays a causative role in a number of human diseases, including cancer, benign tumors such as lymphangioleiomyomatosis (LAM) and Tuberous Sclerosis Complex (TSC), and metabolic diseases such as diabetes and obesity. This project aims to identify inhibitors of ribosomal protein S6 (rpS6) phosphorylation. The phosphorylation of rpS6 is a key event downstream of mTOR activation. The assay uses a phospho-specific antibody of phospho-rpS6 to detect inhibitors of mTOR activation. Mutations in the Tsc1 and Tsc2 genes are the underlying genetic lesions responsible for TSC, causing constitutive activation of the mTORC1 pathway and leading to profound effects on cell metabolism. Aberrant metabolism in cancer has recently received significant attention as a target to develop therapeutic agents in the treatment of cancer.1 As Tsc2-/- cells have lost the ability to respond to energy and growth factor deprivation, these cells are unable to properly down regulate cellular biosynthetic processes in response to metabolic stress, and are thus extremely sensitive to glucose deprivation-induced death.2 A central goal of this project is to explore the unique cell survival and metabolic properties of cells with Tsc1 or Tsc2 by screening for compounds that selectively target the Tsc2-/- MEFs by screening both Tsc2-/- and WT MEF cell lines. We hope to better understand these aspects of TSC physiology in order to exploit them for therapeutic benefit.
NCGC Acumen Assay Protocol:
For quantitative high throughput analysis of mTORC1 signaling, we developed a cell-based assay for immuno-fluorescence based detection of rpS6 phosphorylation on the Acumen Explorer that will be used a platform for the primary small molecule screen. Mouse embryonic fibroblasts (MEFs) are cultured in 1536-well plates using DMEM + 10% FBS. Twenty-four hrs after plating, test compounds (solubilized in DMSO) are delivered and incubated with the cells for 24 hrs at 37 degree Celsius. Following the incubation, media with compound is aspirated and the cells are fixed in 4% paraformaldehyde (PFA) containing PBS + 0.2% TX-100. Next, PFA is aspirated, cells are washed two times with PBS plus 0.2% TX-100 and the cells are blocked for 1 hr at room temperature (blocking buffer: LiCOR Blocking Buffer plus 0.2% TX-100). This is followed by aspiration and staining with Alexa-488 conjugated-phospho-rpS6 Ser235/236 antibody for 2 hours at room temperature (Cell Signaling Technology # 4803, 1:50 dilution in blocking buffer). Cells are washed two times with PBS plus 0.2% TX-100, and stained with 10 uM propidium iodide (PI) for 20-25 minutes for cell number measurement (1:500 dilution of Hoescht staining is also added for IN Cell imaging). The plates are scanned on the Acumen Explorer laser scanning instrument (TTP Labtech) using the 488nm laser for simultaneous excitation of the Alexa-488 and PI. The fluorescence emission from the Alexa-488 conjugated rpS6 phospho-235/236 antibody staining is selected using a […] band pass filter. Fluorescence emission from the PI stain is selected using a 575-640 nm band pass filter. The normalized phospho-S6 staining is calculated as the ratio of the integrated Alexa 488 intensity divided by the integrated PI intensity for the single concentration rapamycin control (7.5 nM) and DMSO columns. […] Inhibition of the pathway is defined based on the normalized phospho-S6 intensity in rapamycin treated cells. […]

Row | Structure (SMILES) | activity change, negative = inhibition | outcome
1 | Nc1nc2ccc(OC(F)(F)F)cc2s1 | -6.5% | 
2 | O=C1CCC(N2C(=O)c3ccccc3C2=O)C(=O)N1 (stereo not given) | 0.733% | 
3 | CCOC(=O)C1=C[C@]2(CC)CCCN3CCc4c(n1c1ccccc41)[C@@H]32 | 3.93% | 
4 | NC[C@H](O)c1ccc(O)c(O)c1 | 3.43% | 
5 | CC(C)(C)NCC(O)c1ccc(O)c(CO)c1 (stereo not given) |  | inactive
6 | CC(=O)Oc1ccccc1C(=O)O | 10.2% | 
7 | Cc1[nH]c(=O)c(C#N)cc1-c1ccc2nccn2c1 | -9.09% | 
8 | Cc1[nH]c(=O)c(C#N)cc1-c1ccncc1 | 9.53% | 
9 | CC(C)(Sc1ccc(CCN(CCCCC2CCCCC2)C(=O)NC2CCCCC2)cc1)C(=O)O | -1.55% | 
10 | Nc1nc2c(ncn2COCCO)c(=O)[nH]1 | 1.43% | 
11 | Nc1ccc(S(=O)(=O)Nc2ccnn2-c2ccccc2)cc1 | -2.8% | 
12 | NC(=O)c1cnccn1 | 4.73% | 
13 | Clc1cccc(Cl)c1NC1=NCCN1 | 4.99% | 
14 | N[C@@H]1CONC1=O | 4.92% | 
15 | CCn1cc(C(=O)O)c(=O)c2cc(F)c(N3CCNC(C)C3)c(F)c21 (stereo not given) | 4.93% | 
16 | C[C@]12CCC(=O)C=C1CC[C@@H]1[C@@H]2[C@@H](O)C[C@@]2(C)[C@H]1CC[C@]2(O)C(=O)CO | 0% | 
17 | Cn1cnc([N+](=O)[O-])c1Sc1ncnc2nc[nH]c12 | 10.9% | 
18 | Oc1ccc(C2CNCCc3c2cc(O)c(O)c3Cl)cc1 (stereo not given) | -2.3% | 
19 | C1COC(NC(C2CC2)C2CC2)=N1 | 1.07% | 
20 | O=c1n(CCCN2CCN(c3cccc(Cl)c3)CC2)nc2ccccn12 | 5.1% | 

Row | Structure (SMILES) | activity change, negative = inhibition | outcome
21 | NNCCc1ccccc1 | -9.05% | 
22 | CC(C[N+](C)(C)C)OC(N)=O (stereo not given) | 7.53% | 
23 | O=NN(CCCl)C(=O)NCCCl | -4.28% | 
24 | CNC[C@H](O)c1cccc(O)c1 | 3.33% | 
25 | Cc1ccccc1C(OCCN(C)C)c1ccccc1 (stereo not given) | 1.04% | 
26 | OC(CCN1CCCCC1)(c1ccccc1)C1CC2C=CC1C2 (stereo not given) | 5.63% | 
27 | CCCC(CCC)C(=O)O | -2.17% | 
28 | Cc1oncc1C(=O)Nc1ccc(C(F)(F)F)cc1 | -24.7% | 
29 | CCCCNc1cc(C(=O)O)cc(S(N)(=O)=O)c1Oc1ccccc1 | -5.01% | 
30 | NCCCC(N)(C(=O)O)C(F)F (stereo not given) | 7.02% | 
31 | O=C1CCc2cc(OCCCCc3nnnn3C3CCCCC3)ccc2N1 | -4.59% | 
32 | Cc1cnc(NC(=O)C2=C(O)c3ccccc3S(=O)(=O)N2C)s1 | 6.04% | 
33 | N=c1nc(N2CCCCC2)cc(N)n1O | 6.84% | 
34 | O=c1[nH]cnc2[nH]ncc12 | 4.92% | 
35 | CCC(C)N(C)C(=O)c1cc2ccccc2c(-c2ccccc2Cl)n1 (stereo not given) | 1.26% | 
36 | NS(=O)(=O)c1cc2c(cc1Cl)NC=NS2(=O)=O | 8.15% | 
37 | Nc1ncnc2nc(-c3ccc(N4CCOCC4)nc3)cc(-c3cccc(Br)c3)c12 | -2.78% | 
38 | O=C(O)COCCN1CCN(C(c2ccccc2)c2ccc(Cl)cc2)CC1 (stereo not given) | -1.24% | 
39 | Cc1ccc(N(CC2=NCCN2)c2cccc(O)c2)cc1 | -19.9% | 
40 | CCN(CC)CCCC(C)Nc1ccnc2cc(Cl)ccc12 (stereo not given) | 6.39% | 
